According to PubChem BioAssay (NCI):
This is part of a sample that, as a whole, favours compounds with a hit. Of some 83,000 tested, about 20% had one in any assay.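 48-hour exposure, single concentration, 96-well plates; percent growth endpoint where 0 means no net growth. Active: below 10.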 The source made the active and inactive calls.

These compounds were tested on CCRF-CEM leukemia (assay: NCI-60 one-dose screen, 48 h (100 = growth as untreated, 0 = no growth, -100 = all killed)). Conditions: 10 µM unless noted.
For `Fc1ccc(C2=NN(c3ccccc3)C(c3sc(N(CCCl)CCCl)nc3Cl)C2)cc1` (stereo unspecified), the growth was 83.1% (inactive).
With `CC[C@H](C)[C@H](NC(=O)Nc1ccccc1)C(=O)N(C)[C@H](C[C@@H](OC(C)=O)c1nc(C(=O)N[C@@H](Cc2ccccc2)C[C@H](C)C(=O)OC)cs1)C(C)C` the growth was 9.52% (active).
With `c1ccc(CCN2CCCCC2Cc2ccccc2)cc1` (stereo unspecified) the growth was 105% (inactive).
With `O=C(N/N=C/c1ccc(N(CCCl)CCCl)cc1)c1cc(=O)[nH]c(=O)[nH]1` the growth was 66.5% (inactive).
For `O=[As]c1ccc(C(=O)c2ccc(Oc3ccccc3)cc2)cc1` (stereo unspecified), the growth was -33.1% (active).
For `O=[N+]([O-])c1cc([N+](=O)[O-])c(Cl)c(Cl)c1Cl`, the growth was -22.3% (active).
For `Cc1cc(NC(=O)NCCOc2ccc(N3C(N)=NC(N)=NC3(C)C)cc2Cl)ccc1S(=O)(=O)F`, the growth was 18.6% (inactive).
With `COc1ccc2c(c1)NC1=C(C(=O)OC1)C2c1cc(OC)c(OC)c(OC)c1` (stereo unspecified) the growth was 6.76% (active).
In the case of `C=CCc1ccc(OC(=O)Cc2ccccc2)c(OC)c1`, the growth is reported as 101% (inactive).
With `CC(C)(O)/C=C/C(=O)[C@](C)(O)[C@H]1[C@H](O)C[C@@]2(C)[C@@H]3CC=C4[C@@H](C=C(O)C(=O)C4(C)C)[C@]3(C)C(=O)C[C@]12C` the growth was -29.1% (active).
In the case of `C[C@]12CCc3sc(-c4ccc(Cl)cc4)nc3C1=CC[C@@H]1[C@@H]2CC[C@]2(C)C(=O)CC[C@@H]12`, the growth is reported as 14.5% (inactive).
For `C=CCC1(CC)C(=O)NC(=S)NC1=O`, the growth was 100% (inactive).
`NC(Cc1ccc2c(c1)OCO2)c1ccc2c(c1)OCO2` (stereo unspecified) was tested, and the growth was 98.2% (inactive).
For `O=C(CF)N(O)c1ccc(/C=C/c2ccccc2)cc1`, the growth was 13.5% (inactive).
In the case of `COc1ccc(/C=C(/C(=O)N2CCCC2)c2cc(OC)c(OC)c(OC)c2)cc1N`, the growth is reported as 19% (inactive).
In the case of `Nc1nc(N)c(-c2ccc(Cl)c(Cl)c2)c(/C=C/c2ccc(S(=O)(=O)F)cc2)n1`, the growth is reported as 58.7% (inactive).
For `Nc1c(Br)cc([N+](=O)[O-])cc1[N+](=O)[O-]`, the growth was 118% (inactive).
For `Oc1ccc(O)c2c1C1(Cl)C(Cl)=C(Cl)C2(Cl)C1(Cl)Cl`, the growth was 56.9% (inactive).
For `CCCCNCCc1ccccn1`, the growth was 92.4% (inactive).
`C=C=[CH][Sn]([c]1ccccc1)([c]1ccccc1)[c]1ccccc1` was tested, and the growth was -0.102% (active).
`NC(=O)SCC(=O)Nc1ccc([As](=O)(O)O)cc1` was tested, and the growth was 59.3% (inactive).
In the case of `C[C@]12CC[C@H]3[C@@H](C[C@@H]4N=C(c5ccc(O)cc5)S[C@@]45C[C@H](O)CC[C@]35C)[C@@H]1CC[C@@H]2O`, the growth is reported as 13.1% (inactive).
`CC1(C)N=C(N)N=C(N)N1c1ccc(CCCCc2ccc(S(=O)(=O)F)cc2)cc1` was tested, and the growth was 23.4% (inactive).
For `Nc1c(Br)cc2c3c(cccc13)-c1ccccc1-2`, the growth was 48.8% (inactive).
With `COc1cc2c(cc1OC)CN(C)C(C)C2` (stereo unspecified) the growth was 100% (inactive).
With `CC(C)C1c2ccc(O)cc2Oc2nc(N)c(C#N)c(N)c21` (stereo unspecified) the growth was 94.8% (inactive).
With `c1ccc2nc(OCCN3CC3)ccc2c1` the growth was 31.7% (inactive).
`CC1(C)N=C(N)N=C(N)N1c1ccc(CNC(=O)Nc2ccc(S(=O)(=O)F)c(Cl)c2)c(Cl)c1` was tested, and the growth was 17.5% (inactive).
`c1ccc(-c2ccc3ccccc3[o+]2)cc1` was tested, and the growth was 92.4% (inactive).
With `CSc1ccccc1NP1(=O)OCC(C)([N+](=O)[O-])CO1` (stereo unspecified) the growth was 80.8% (inactive).
`CC1COC(=O)C1` (stereo unspecified) was tested, and the growth was 95.4% (inactive).
For `COc1ccc(/C=C\c2cc(OC)c(OC)c(OC)c2)cc1N/C=C\C(=O)c1c[nH]c2ccccc12`, the growth was 5.7% (active).
With `CCCC(C)(C)c1ccc2c(c1)OC(C)(C)[C@@H]1CC=C(C)C[C@@H]21` the growth was 84.2% (inactive).
With `OC1(c2ccc(Cl)cc2Cl)c2ccccc2C2=NCCN21` (stereo unspecified) the growth was 90.5% (inactive).
With `CC1(CF)NC(=O)NC1=O` (stereo unspecified) the growth was 95.7% (inactive).
With `O=C(Nc1ccc(S(=O)(=O)F)cc1)Oc1ccccc1` the growth was 88.1% (inactive).
